# Sa ugtP lethal – kills S. aureus RN4220 lacking UgtP; S. aureus RN4220 ugtP deletion, OD600 growth, 16 h; growth inhibition, % (no concentration beside the values); hit rate 0.54% among 330,000; AID 1259309; in the data active = growth inhibition above about 68%
# RN4220 kill – S. aureus RN4220 growth inhibition; hit rate 0.33% among 330,000; OD600, 16 h; inhibition, % (concentration not given with the values); in the data active = inhibition above about 85%
# BJeLR viability – kills HRASV12-expressing BJeLR cells. BJeLR (HRASV12) viability, CellTiter-Glo ATP luminescence, 48 h. hit rate 0.17% among 300,000. inhibition, % (test concentration not listed); in the data active = inhibition above about 50%
# A number is an active result; 0 = inactive; - = no result shown; + = active, no number. Shown are actives, neighbours in structure and some others; about 0.65% of the full set was active somewhere.
SMILES,Sa ugtP lethal,RN4220 kill,BJeLR viability
O=C(/C=C/c1ccc2c(c1)OCO2)c1c(O)n(CCC2=CCCCC2)c(=O)[nH]c1=O,100,100,-
CCOP(=O)(/C(C#N)=C(\C)O)c1ccccc1 (stereo not given),-,-,0
COc1ccc(C(=O)c2cc([N+](=O)[O-])ccc2N2CCOCC2)cc1,0,0,59
Cc1cccc(C(=O)CC(=O)c2cc(Cl)ccc2O)c1,100,100,0
O=C(NC(=S)Nc1ccc(N2CCOCC2)cc1)c1ccccc1,0,0,0
O=C(Nc1ccc(Cl)cc1)C1(S(=O)(=O)c2ccccc2)CC1,0,0,-
COc1ccc(C)cc1NC(=O)c1ccc([N+](=O)[O-])cc1[N+](=O)[O-],0,0,0
CC[C@@H](C)[C@H](NC(=O)Cc1c(C)c2cc3c(C)coc3c(C)c2oc1=O)C(=O)O,0,0,0
CC(C)C[C@@H]1CN=C(N)N1C[C@@H]1CCCN1C[C@@H](C(C)C)N1C[C@@H](Cc2ccccc2)N(CCCC2CCCC2)C1=N,101,101,-
CS(=O)(=O)N(CC(=O)Nc1cccc(F)c1)c1cccc([N+](=O)[O-])c1,0,0,0
CNCC(CC1CCCCC1)NCC(Cc1ccccc1)NCCC12CC3CC(CC(C3)C1)C2 (stereo not given),100.7,100.4,-
Clc1ccccc1Nc1nnc(-c2ccncc2)s1,0,0,85.1
COc1ccc(-n2nnnc2S(=O)(=O)CC(=O)N2CCCCC2)cc1,0,0,-
O=C1NC(=S)S/C1=C/c1ccc(N2CCOCC2)o1,0,0,0
CCNC(=O)C(=O)Nc1cc2c3c(c1)CCC(=O)N3CCC2,0,0,0
Clc1ccc2c(N3CCOCC3)ccnc2c1,0,0,0
CCC1(C)Cc2ccccc2-c2nc(NN)[nH]c(=O)c21 (stereo not given),0,0,0
CCOC(=O)c1c(NC(=O)COC(=O)Cc2ccccc2[N+](=O)[O-])sc(C(=O)N(C)C)c1C,0,0,0
O=C(Nc1ccc([N+](=O)[O-])cc1)C1CC1(c1ccccc1)c1ccccc1 (stereo not given),0,0,0
CC(=O)O[C@H]1[C@H](O)[C@H](Oc2c(O)c(C)c3c4c2[C@@H](C)CC[C@@H]4[C@@H](C)C[C@H]3C=C(C)C)O[C@@H](C)[C@H]1O,0,0,-
O=[N+]([O-])c1ccc(N=Nc2ncc[nH]2)cc1,0,0,74.2
COc1ccc(CNC(=O)COC(=O)c2cccn2C)cc1,0,0,-
C=C(C(=O)Oc1c(C(C)(C)C)cccc1C(C)(C)C)c1ccccc1,0,0,-
CCCCn1c(N)c(N(CC(C)C)C(=O)CCCSc2nncs2)c(=O)[nH]c1=O,0,0,0
CN1CCN(C(=O)C2=C[C@@H](c3ccc4c(c3)OCO4)C[C@@H](OCc3ccc(CO)cc3)O2)CC1,-,-,0
SMILES,Sa ugtP lethal,RN4220 kill,BJeLR viability
CC1(C)C[C@H]2C=C(C=O)[C@]3(C=O)C[C@]3(C)[C@H]2C1,-,-,92.0
COc1ccc(OC)c(NC(=S)N2CCCC2)c1,0,0,-
Cc1ccc(C(=O)c2cc([N+](=O)[O-])ccc2N2CCOCC2)cc1,-,-,0
CCCCCN=C(N)N/N=C/c1c[nH]c2ccc(OC)cc12,-,-,70
Cc1nc2c(-c3ccc(Cl)cc3)c(C)[nH]n2c(=O)c1Cc1ccccc1,100,100,0
COc1cc2cnc(-c3ccccc3)c(-c3ccc(C(F)(F)F)cc3)c2cc1OC,101,100,-
CCCC(=O)Nc1nc2nc(-c3ccccc3)cc(=O)n2[nH]1,0,0,0
O=C(/C=C/c1cccs1)NC(=S)Nc1ccccc1,+,0,0
CCN(CC)C(=O)CSc1nc2cc3c(cc2c(=O)n1Cc1ccco1)OCO3,0,0,0
COc1ccc(CCNC(=O)C2CCN(C(=O)c3ccc(Br)cc3)CC2)cc1,0,0,0
COc1cccc(NC(=O)c2ccc3c(c2)OCCO3)c1,0,0,0
O=C(Nc1cc(C(F)(F)F)ccc1N1CCOCC1)c1ccc(F)cc1,0,0,0
O=C(CC(=O)c1cc(Cl)ccc1O)c1ccccc1,100,100,0
O=[N+]([O-])/C=C/c1cn(Cc2ccc(Cl)cc2)c2ccccc12,0,90,0
Cc1cccc(Cn2cc(/C=C/[N+](=O)[O-])c3ccccc32)c1,0,0,0
COc1ccccc1NC(=O)CSC1=NCCN1,0,0,-
CC(=O)c1ccccc1OC(=O)c1c(F)cccc1F,0,0,0
CN(C)c1ccc(C=C2C(=O)NC(=S)NC2=O)cc1,0,0,-
CCOc1ccc(S(=O)(=O)N2CCN(C(=O)c3cc([N+](=O)[O-])ccc3N3CCOCC3)CC2)cc1,0,0,-
O=C(C=Cc1ccccc1)c1cc(Br)ccc1O,0,0,-
O=[N+]([O-])c1ccc(-c2nc(Nc3cccc(O)c3)c3ccccc3n2)cc1,83,85,0
COc1ccc(S(=O)(=O)n2c([N+](=O)[O-])cnc2C)cc1OC,0,0,0
O=C(CN1C(=O)/C(=C\c2ccccc2Cl)Oc2ccccc21)NCc1cccnc1,0,0,0
Cc1ccccc1C=NNc1ccnc2cc(Cl)ccc12,99.1,98.4,-
FC(F)Sc1ccc(NC(=S)NCc2ccccc2)cc1,0,0,0
SMILES,Sa ugtP lethal,RN4220 kill,BJeLR viability
COc1ccc(N/C=C/C(=O)c2cc(OC)c(OC)c(OC)c2)cc1,0,0,53
O=C(NC(=S)Nc1ccc(N2CCOCC2)cc1)c1cccc(Cl)c1,92.7,0,0
Cc1ccccc1-[n+]1c(-c2ccccc2)cc(-c2ccccc2)cc1-c1ccccc1,100.5,99.8,0
COC(=O)c1ccc(C=NNS(=O)(=O)c2cc(C)ccc2C)cc1,0,0,-
Cc1oc2ccc(OC(=O)N(C)C)cc2c1C(=O)OC(C)C,0,0,0
O=C(CN1CCOCC1)NN=Cc1ccccc1,0,0,-
COc1ccc(NC(=O)CNC(=O)c2sc3ccccc3c2Cl)c(OC)c1,0,0,-
CCCCCn1c(=O)c(C(=O)Nc2cc(C)ccn2)c(O)c2ccccc21,0,0,0
O=C(Cc1ccc([N+](=O)[O-])cc1)N/N=C/c1ccc([N+](=O)[O-])o1,-,-,55.4
CCCC(=O)OCCNc1cc(Sc2nccn2C)c2nonc2c1[N+](=O)[O-],0,0,93.5
COc1ccccc1-c1cc(C(F)(F)F)nc(N2CCCCC2)n1,0,0,0
Cc1ccc2oc(C(=O)Nc3ccc(S(=O)(=O)Nc4onc(C)c4C)cc3)c(C)c2c1,0,0,0
COC(=O)c1ccccc1NC(=O)N1c2ccccc2Sc2ccccc21,94,0,0
CCCCn1c(O)c(C(=O)/C=C/c2ccc3c(c2)OCO3)c(=O)[nH]c1=O,-,-,0
CCOc1ccc2nc(SCc3ccccc3C#N)sc2c1,0,0,0
On1c(-c2ccccc2)nc2ccccc21,0,0,0
Clc1ccc(OCCCNCc2ccccc2)c2ccccc12,95,100,0
CCOC(=O)N1CCC(N(C(=O)Nc2cccc(OC)c2)C(C)CC)CC1 (stereo not given),0,0,0
